# About 7,900 targets were measured; listed, in parts, are those with a hit and a random draw of the rest. About 0.6% of all pairs of compound and target were hits. Values without a mark were called inactive.
# What was measured:
# Assay in all cases: log2 fold change, soluble protein after heating vs DMSO (PISA); higher = thermal stabilisation; K562 cells, 10 uM, 30 min; active = over 0.2 and 3.5 SD of the protein, either way, in both replicates (recomputed)
# [1] = compound: CN1CCN(CCOc2cc(OC3CCOCC3)c3c(Nc4c(Cl)ccc5c4OCO5)ncnc3c2)CC1 [saracatinib]
# How it was run: (§1)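 K562 cells at 2×10^6 cells/mL were treated with 10 μM compound for 30 min. Aliquots were heated for 3 min across 48°C-58°C, pooled, and extracted in PBS with 0.5% NP-40 at 4°C; soluble protein was the supernatant after 21,000xg for 90 min. Soluble protein was quantified by TMTpro 16plex LC-MS/MS with channel sums equalised, and reported as log2 fold change in thermal stability against DMSO controls, with values from duplicates.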
# [2] = compound: CN1CCN(c2nc(C3=C(c4c[nH]c5ccccc45)C(=O)NC3=O)c3ccccc3n2)CC1 [sotrastaurin]
# How it was run: as §1
# [3] = compound: CN1CC[C@H](c2c(O)cc(O)c3c(=O)cc(-c4ccccc4Cl)oc23)[C@H](O)C1 [alvocidib]
# How it was run: as §1
# [4] = compound: CN1CCc2c(c3ccccc3n2Cc2ccc(C(=O)NO)cc2)C1 [Tubastatin A]
# How it was run: as §1
# [5] = compound: CNC(=O)C1=CC=CC=C1NC2=NC(=NC=C2Cl)NC3=C(C=C(C=C3)N4CCOCC4)OC
# How it was run: as §1
# [6] = compound: CNC(=O)c1ccc(Nc2ncc(C(F)(F)F)c(NCc3nccnc3N(C)S(C)(=O)=O)n2)cc1 [defactinib]
# How it was run: as §1
# [7] = compound: CNCc1ccc(-c2[nH]c3cc(F)cc4c3c2CCNC4=O)cc1 [rucaparib]
# How it was run: as §1
# [8] = compound: CNc1nc(-c2ccc3c(N)n[nH]c3c2)cc(N2C[C@@H](C(=O)NC3CCCCC3)CC[C@H]2C)n1
# How it was run: as §1
# [9] = compound: COC(=O)N[C@@H](C)CNc1nccc(-c2cn(C(C)C)nc2-c2cc(Cl)cc(NS(C)(=O)=O)c2F)n1 [encorafenib]
# How it was run: as §1
# [10] = compound: COC(=O)[C@H](CCSC)NC(=O)C1=C(C=C(C=C1)NC[C@H](CS)N)C2=CC=CC=C2
# How it was run: as §1
# [11] = compound: COC1=CC=C(C=C1)CN2C=CC3=C2C=C(C=C3)C(=O)NO
# How it was run: as §1
# [12] = compound: CON(C)C(=O)N1N=C(c2cc(F)ccc2F)S[C@@]1(CCCN)c1ccccc1 [filanesib]
# How it was run: as §1
# [13] = compound: CO[C@H]1C[C@@H]2CC[C@@H](C)[C@@](O)(O2)C(=O)C(=O)N2CCCC[C@H]2C(=O)O[C@H]([C@H](C)C[C@@H]2CC[C@H](n3cnnn3)[C@H](OC)C2)CC(=O)[C@H](C)/C=C(\C)[C@@H](O)[C@@H](OC)C(=O)[C@H](C)C[C@H](C)/C=C/C=C/C=C/1C [zotarolimus]
# How it was run: as §1
# [14] = compound: COc1cc(C(=O)O)ccc1NC(=O)[C@@H]1N[C@@H](CC(C)(C)C)[C@](C#N)(c2ccc(Cl)cc2F)[C@H]1c1cccc(Cl)c1F [idasanutlin]
# How it was run: as §1
# [15] = compound: COc1cc(Nc2ncc3c(n2)-c2ccc(Cl)cc2C(c2c(F)cccc2OC)=NC3)ccc1C(=O)O [alisertib]
# How it was run: as §1
# [16] = compound: COc1cc2nc(-c3cc(F)ccc3O)nc(N[C@@H]3CNC[C@H]3C(C)(C)O)c2cc1OC
# How it was run: as §1
# [17] = compound: COc1cc2ncnc(Nc3ccc(F)c(Cl)c3)c2cc1OCCCN1CCOCC1 [gefitinib]
# How it was run: as §1
# [18] = compound: COc1cccc2cc(-c3nc([C@H]4CC[C@H](C(=O)O)CC4)n4ncnc(N)c34)[nH]c12
# How it was run: as §1
# [19] = compound: CS(=O)(=O)CCNCc1ccc(-c2ccc3ncnc(Nc4ccc(OCc5cccc(F)c5)c(Cl)c4)c3c2)o1 [lapatinib]
# How it was run: as §1
# [20] = compound: CS(=O)(=O)N1CCN(Cc2cc3nc(-c4cccc5[nH]ncc45)nc(N4CCOCC4)c3s2)CC1 [pictilisib]
# How it was run: as §1
# Sequence of UniProt O43615 (O43615 whole entry, looked up): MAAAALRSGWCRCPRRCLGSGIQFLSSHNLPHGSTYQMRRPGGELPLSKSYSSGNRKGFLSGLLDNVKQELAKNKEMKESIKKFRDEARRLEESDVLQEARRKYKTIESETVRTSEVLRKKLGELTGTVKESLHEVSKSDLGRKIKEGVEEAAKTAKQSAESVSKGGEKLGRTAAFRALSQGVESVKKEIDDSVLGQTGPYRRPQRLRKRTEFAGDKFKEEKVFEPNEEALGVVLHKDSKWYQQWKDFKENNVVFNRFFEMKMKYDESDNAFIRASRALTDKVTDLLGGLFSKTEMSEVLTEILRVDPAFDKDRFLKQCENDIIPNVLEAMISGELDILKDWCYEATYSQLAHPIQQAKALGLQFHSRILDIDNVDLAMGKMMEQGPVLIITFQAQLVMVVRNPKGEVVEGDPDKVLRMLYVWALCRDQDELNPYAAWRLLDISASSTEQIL
# Sequence of UniProt P53597 (P53597 whole entry, looked up): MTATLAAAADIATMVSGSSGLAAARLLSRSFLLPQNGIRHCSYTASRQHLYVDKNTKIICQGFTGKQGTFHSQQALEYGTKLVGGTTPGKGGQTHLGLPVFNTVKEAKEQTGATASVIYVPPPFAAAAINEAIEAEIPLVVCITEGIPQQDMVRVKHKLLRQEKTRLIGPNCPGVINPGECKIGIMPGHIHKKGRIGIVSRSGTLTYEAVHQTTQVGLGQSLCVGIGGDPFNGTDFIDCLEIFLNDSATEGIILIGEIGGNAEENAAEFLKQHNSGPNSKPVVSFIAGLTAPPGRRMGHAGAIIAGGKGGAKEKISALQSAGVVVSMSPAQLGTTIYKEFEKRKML
# Sequence of UniProt P23497 (P23497 whole entry, looked up): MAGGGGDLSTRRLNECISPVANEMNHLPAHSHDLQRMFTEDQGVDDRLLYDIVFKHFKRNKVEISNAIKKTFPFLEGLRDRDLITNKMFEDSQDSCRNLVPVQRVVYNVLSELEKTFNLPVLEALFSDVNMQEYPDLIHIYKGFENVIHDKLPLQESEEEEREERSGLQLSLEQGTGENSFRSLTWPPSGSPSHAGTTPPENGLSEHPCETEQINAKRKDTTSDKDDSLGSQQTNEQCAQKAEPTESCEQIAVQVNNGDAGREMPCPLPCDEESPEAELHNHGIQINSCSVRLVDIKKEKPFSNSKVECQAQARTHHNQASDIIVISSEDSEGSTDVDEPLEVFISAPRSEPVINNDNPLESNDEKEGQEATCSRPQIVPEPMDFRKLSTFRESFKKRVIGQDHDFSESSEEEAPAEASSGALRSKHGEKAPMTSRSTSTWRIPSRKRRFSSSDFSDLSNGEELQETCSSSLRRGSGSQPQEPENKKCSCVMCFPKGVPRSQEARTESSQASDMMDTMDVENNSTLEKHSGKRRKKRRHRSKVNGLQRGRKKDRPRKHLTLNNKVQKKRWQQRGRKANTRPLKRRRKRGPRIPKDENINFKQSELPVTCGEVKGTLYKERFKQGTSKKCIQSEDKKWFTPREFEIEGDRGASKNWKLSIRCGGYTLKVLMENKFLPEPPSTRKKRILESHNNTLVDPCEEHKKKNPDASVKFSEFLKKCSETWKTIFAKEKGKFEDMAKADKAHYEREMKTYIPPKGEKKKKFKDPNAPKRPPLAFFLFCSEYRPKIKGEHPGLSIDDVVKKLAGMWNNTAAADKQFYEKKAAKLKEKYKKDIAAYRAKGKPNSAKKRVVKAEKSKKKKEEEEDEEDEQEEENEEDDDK
# Sequence of UniProt P56962 (P56962 whole entry, looked up): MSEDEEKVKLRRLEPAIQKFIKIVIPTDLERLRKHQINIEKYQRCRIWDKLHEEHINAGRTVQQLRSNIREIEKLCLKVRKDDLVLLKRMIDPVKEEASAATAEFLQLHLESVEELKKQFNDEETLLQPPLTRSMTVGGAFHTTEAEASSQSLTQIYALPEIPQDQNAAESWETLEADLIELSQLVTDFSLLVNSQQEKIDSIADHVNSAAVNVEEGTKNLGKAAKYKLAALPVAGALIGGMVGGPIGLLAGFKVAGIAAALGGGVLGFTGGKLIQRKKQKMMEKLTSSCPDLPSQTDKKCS
# Sequence of UniProt Q8IWZ8 (Q8IWZ8 whole entry, looked up): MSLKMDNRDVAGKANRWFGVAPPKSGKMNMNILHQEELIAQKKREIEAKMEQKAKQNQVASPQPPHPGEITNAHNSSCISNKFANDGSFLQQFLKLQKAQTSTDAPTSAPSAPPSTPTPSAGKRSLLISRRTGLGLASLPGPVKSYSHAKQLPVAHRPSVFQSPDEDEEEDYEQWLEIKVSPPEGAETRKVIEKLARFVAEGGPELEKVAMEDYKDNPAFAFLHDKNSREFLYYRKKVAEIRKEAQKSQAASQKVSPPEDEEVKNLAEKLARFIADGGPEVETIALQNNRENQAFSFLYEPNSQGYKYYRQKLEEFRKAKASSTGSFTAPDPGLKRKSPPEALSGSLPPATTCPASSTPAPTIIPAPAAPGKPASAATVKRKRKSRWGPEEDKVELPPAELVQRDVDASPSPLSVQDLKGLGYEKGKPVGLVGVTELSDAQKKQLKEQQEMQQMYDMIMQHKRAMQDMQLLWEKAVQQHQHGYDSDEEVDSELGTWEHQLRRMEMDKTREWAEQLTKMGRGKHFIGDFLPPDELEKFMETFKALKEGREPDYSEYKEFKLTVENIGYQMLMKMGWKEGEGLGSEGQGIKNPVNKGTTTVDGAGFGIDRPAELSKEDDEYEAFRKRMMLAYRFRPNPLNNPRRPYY
# Sequence of UniProt Q86VP1 (Q86VP1 whole entry, looked up): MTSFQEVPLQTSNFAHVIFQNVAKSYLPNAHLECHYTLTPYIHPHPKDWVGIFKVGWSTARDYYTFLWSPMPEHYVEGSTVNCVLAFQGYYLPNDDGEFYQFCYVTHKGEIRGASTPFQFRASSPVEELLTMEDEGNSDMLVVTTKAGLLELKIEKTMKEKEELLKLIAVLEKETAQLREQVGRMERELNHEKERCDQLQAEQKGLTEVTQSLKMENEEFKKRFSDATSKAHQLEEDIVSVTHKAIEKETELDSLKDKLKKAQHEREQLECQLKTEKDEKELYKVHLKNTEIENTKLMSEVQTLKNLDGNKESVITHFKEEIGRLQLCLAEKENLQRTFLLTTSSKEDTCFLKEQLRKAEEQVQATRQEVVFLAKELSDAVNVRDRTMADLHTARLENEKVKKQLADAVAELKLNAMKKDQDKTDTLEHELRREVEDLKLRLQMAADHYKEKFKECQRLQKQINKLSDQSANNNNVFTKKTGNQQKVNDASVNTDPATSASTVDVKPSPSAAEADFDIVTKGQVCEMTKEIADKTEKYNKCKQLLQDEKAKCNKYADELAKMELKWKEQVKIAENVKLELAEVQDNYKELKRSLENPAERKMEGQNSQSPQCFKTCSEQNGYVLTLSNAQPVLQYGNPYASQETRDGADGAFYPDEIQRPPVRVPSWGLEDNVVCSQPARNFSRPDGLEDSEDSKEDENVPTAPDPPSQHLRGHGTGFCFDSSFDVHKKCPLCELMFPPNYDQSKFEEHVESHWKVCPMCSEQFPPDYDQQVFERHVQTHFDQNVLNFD
# Sequence of UniProt Q9Y2W1 (Q9Y2W1 whole entry, looked up): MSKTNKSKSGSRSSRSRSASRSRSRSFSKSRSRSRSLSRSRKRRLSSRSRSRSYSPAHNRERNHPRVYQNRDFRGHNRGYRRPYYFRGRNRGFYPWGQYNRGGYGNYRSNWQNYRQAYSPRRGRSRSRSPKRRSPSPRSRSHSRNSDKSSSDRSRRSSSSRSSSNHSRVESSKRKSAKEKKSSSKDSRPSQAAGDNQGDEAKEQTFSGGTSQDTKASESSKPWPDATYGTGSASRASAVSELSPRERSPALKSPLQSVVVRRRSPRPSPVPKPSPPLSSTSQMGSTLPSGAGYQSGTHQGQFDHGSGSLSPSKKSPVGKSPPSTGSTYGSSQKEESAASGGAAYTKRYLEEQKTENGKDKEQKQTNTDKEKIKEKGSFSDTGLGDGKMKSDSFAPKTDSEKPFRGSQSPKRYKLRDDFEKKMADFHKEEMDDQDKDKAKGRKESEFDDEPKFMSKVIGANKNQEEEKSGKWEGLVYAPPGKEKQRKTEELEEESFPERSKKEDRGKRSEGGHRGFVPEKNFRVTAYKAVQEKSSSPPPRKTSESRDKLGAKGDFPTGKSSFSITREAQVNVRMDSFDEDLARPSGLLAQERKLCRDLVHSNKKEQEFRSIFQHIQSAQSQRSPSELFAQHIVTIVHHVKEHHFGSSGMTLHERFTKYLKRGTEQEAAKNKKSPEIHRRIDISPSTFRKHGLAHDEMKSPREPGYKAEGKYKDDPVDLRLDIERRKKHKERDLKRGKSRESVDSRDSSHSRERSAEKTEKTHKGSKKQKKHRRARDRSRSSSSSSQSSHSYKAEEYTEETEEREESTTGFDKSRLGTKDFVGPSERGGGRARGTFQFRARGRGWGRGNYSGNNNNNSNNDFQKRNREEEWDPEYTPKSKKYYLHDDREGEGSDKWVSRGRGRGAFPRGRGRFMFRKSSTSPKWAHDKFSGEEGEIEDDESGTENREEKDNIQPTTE
# Sequence of UniProt Q15208 (Q15208 whole entry, looked up): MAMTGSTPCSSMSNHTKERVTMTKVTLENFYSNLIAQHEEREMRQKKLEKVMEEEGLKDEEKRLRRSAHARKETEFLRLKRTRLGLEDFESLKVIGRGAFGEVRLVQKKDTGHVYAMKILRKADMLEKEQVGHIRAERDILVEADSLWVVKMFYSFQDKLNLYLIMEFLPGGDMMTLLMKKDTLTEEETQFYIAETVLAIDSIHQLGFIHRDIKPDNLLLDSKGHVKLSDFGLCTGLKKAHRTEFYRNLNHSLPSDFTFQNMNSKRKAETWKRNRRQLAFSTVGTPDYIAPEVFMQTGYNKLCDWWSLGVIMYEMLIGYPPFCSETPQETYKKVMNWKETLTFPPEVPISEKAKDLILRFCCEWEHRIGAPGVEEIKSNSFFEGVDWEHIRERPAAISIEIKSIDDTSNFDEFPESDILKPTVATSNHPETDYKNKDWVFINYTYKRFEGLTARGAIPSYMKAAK
Target,log2 fold change [1],log2 fold change [2],log2 fold change [3],log2 fold change [4],log2 fold change [5],log2 fold change [6],log2 fold change [7],log2 fold change [8],log2 fold change [9],log2 fold change [10],log2 fold change [11],log2 fold change [12],log2 fold change [13],log2 fold change [14],log2 fold change [15],log2 fold change [16],log2 fold change [17],log2 fold change [18],log2 fold change [19],log2 fold change [20]
TGFBR1 isoform 2 (UniProt P36897),0.371 (active),0.026,-0.009,0.023,-0.045,0.039,0.096,0.041,0.041,-0.055,0.004,-0.001,-0.217,-0.007,-0.05,0.06,-0.029,-0.041,0.063,-0.073
SMAD9 (UniProt O15198),0.076,0.078,-0.065,-0.003,-0.013,-0.076,-0.094,0.055,-0.001,-0.049,-0.002,0.009,-0.033,-0.132,-0.014,-0.012,0.066,-0.005,0.051,0.148
THRAP3 (UniProt Q9Y2W1),0.035,0.008,0.094,0.048,-0.266,-0.29,-0.002,-0.047,-0.015,0.019,0.087,0.155,-0.117,0.12,-0.095,-0.127,0.15,0.13,0.066,0.005
SNX9 (UniProt Q9Y5X1),0.01,-0.064,-0.069,-0.025,0.038,-0.112,0.058,-0.005,0.049,0,-0.002,-0.017,0.004,-0.01,-0.013,0.019,0.038,-0.059,-0.034,-0.036
SYMPK (UniProt Q92797),-0.058,-0.205,-0.2,0.258,0.008,-0.245,0.09,0.007,0.079,-0.022,0.069,-0.102,0.07,-0.127,0.047,0.036,0.107,0.025,-0.045,0.155
STK38 (UniProt Q15208),-0.02,-0.055,-0.12,-0.016,-0.073,-0.127,0.058,0.005,0.104,-0.064,0.029,-0.024,0.036,-0.009,0.007,-0.006,-0.038,-0.01,-0.001,0.146
SUGP1 (UniProt Q8IWZ8),0.012,-0.049,-0.129,0.052,-0.043,-0.124,-0.016,-0.074,-0.003,-0.02,0.027,-0.01,0,0.026,-0.038,-0.007,0.055,-0.02,-0.046,0.032
TIMM44 (UniProt O43615),-0.055,-0.132,-0.044,-0.055,-0.012,-0.035,-0.12,-0.057,0.054,0.007,0,-0.229,0.027,-0.042,-0.021,-0.296 (active),-0.135,0.017,-0.073,-0.041
SLC7A6OS (UniProt Q96CW6),0.14,0.008,0.024,-0.001,0.031,-0.144,-0.05,-0.078,-0.004,0.06,-0.085,0.006,0.046,-0.034,-0.073,-0.072,0.007,-0.037,0.038,0.019
TAX1BP1 (UniProt Q86VP1),0.016,-0.057,-0.028,-0.01,-0.016,-0.038,-0.003,-0.06,0.025,0.054,-0.03,-0.043,-0.009,0.069,0.007,-0.052,0.001,0.033,-0.012,0.044
SP100 isoform 4 (UniProt P23497),0.058,-0.003,-0.117,-0.015,0.018,-0.087,-0.065,-0.092,-0.06,0.095,0.05,0,0.013,-0.022,-0.026,-0.242 (active),0.024,0.036,0.188,0.013
SLC30A10 (UniProt Q6XR72),-0.075,0.031,-0.031,0.008,-0.025,0.012,-0.073,-0.036,0.001,-0.011,0.06,0.032,-0.02,0.005,-0.12,0.003,0.095,0.032,0.001,0.095
SUCLG1 (UniProt P53597),0.042,0.019,-0.028,-0.005,0.015,-0.057,0.016,-0.006,-0.001,0.016,-0.046,-0.107,0.004,-0.107,0.037,0.051,-0.01,0.041,-0.043,0.003
STX17 (UniProt P56962),-0.038,0,-0.217,0.044,0.021,-0.266,0.152,0.127,0.091,-0.001,0.023,0.013,0.046,-0.027,-0.12,-0.081,0.027,-0.001,0.039,0.093
SNRNP40 (UniProt Q96DI7),0.068,-0.01,0.143,-0.092,0.045,0.128,0.012,-0.03,0.039,-0.034,-0.039,0.08,-0.015,0.007,-0.054,0.191,-0.052,0.025,0.02,0.295 (active)
STARD9 (UniProt Q9P2P6),0.051,-0.316,-0.337,0.122,-0.344,0.144,-0.005,0.103,0.048,-0.03,-0.037,-0.028,0.098,-0.035,0.096,0.058,-0.132,-0.185,0.154,0.008

# — the supplement of paper PMC10849652
